According to PubChem BioAssay AID2551 (National Center for Advancing Translational Sciences (NCATS), 2010):
About 17,000 (5.5%) of roughly 310,000 compounds were called active. Roughly 11% stayed inconclusive and do not appear here. The full list was thinned out, with actives kept by preference. A number with no mark means an inactive call. The call rests on the fitted dose curve; in most records, active means well fitted inhibition curve with a large enough effect; inconclusive means small, poorly fitted or top-dose-only effect, or effect the other way; inactive means no such curve, though single readings can be large or run the other way.

Biological target: Nuclear receptor ROR-gamma (Mus musculus) (UniProt P51450)
Experiment: qHTS for inhibitors of ROR gamma transcriptional activity; further: nearly all actives have a fitted effect of over 60% in size
Details: Drosophila S2 Gal4-RORgamma UAS-luciferase reporter, 20 h; series mostly up to 53.6 µM; activity change, negative = inhibition: at the top concentration
In short: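 Drosophila S2 cells stably expressing Gal4-DBD/mouse RORγ fusion under metallothionein promoter plus UAS-luciferase; compound 1 h, then 700 uM CuSO4 induction for 20 h at ambient temperature; inhibition read as reduced luminescence.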
On the % scale 0 is the no-effect control and ±100 the full control effect; potency means the concentration at half of the fitted maximal effect.

Sequence of Nuclear receptor ROR-gamma (Mus musculus) (P51450 whole entry, looked up): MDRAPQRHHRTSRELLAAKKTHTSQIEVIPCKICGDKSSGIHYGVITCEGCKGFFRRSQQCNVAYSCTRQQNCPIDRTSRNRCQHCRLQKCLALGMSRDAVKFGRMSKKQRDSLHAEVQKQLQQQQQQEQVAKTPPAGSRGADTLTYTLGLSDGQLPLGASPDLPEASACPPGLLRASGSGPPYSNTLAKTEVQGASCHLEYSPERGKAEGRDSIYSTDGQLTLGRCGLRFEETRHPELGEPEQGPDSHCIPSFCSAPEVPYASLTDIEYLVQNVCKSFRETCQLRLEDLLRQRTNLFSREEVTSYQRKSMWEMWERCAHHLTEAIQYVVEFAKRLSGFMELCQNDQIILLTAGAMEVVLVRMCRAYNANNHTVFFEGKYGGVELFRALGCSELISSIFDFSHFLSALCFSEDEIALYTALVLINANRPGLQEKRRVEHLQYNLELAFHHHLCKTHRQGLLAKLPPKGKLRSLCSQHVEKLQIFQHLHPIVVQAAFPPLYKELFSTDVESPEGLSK

SMILES | activity change, negative = inhibition | Potency
CCOc1ccc(CNC(=O)C2CCCN(c3nnc(C)c4c(C)n(-c5ccccc5)nc34)C2)cc1 (stereo not drawn) | -25.4% | –
CCc1nnc(NC(=O)CSCc2cc(=O)n3cc(C)sc3n2)s1 | 1.38% | –
CN(C)Cc1c(C(=O)N/N=C/c2ccccc2OCc2ccc(F)cc2)nnn1-c1nonc1N | -4.75% | –
CC1CN(C(=S)Nc2ccccc2F)CC(C)O1 (stereo not drawn) | 13% | –
COc1ccc(C(=O)Nc2ccc(NC(=O)C(C)C)nc2)cc1 | 2.2% | –
Cc1ccc(S(=O)(=O)NNC(=S)NC(C)(C)C)cc1 | – | 8.91 µM (active)
COc1cc(NS(=O)(=O)c2ccc(NC(=S)NC(=O)c3ccc(Br)cc3)cc2)ncn1 | 30% | –
CC(=O)c1cc(CN2CCC(C(=O)Nc3cccc(-c4cscn4)c3)CC2)cs1 | 0% | –
COc1ccc(N2CCN(S(=O)(=O)c3ccc4c(c3)N(C(C)=O)CCO4)CC2)cc1 | 17.5% | –
CC1CCCCN1C(=S)NCc1ccccc1 (stereo not drawn) | -121% | –
COc1ccc(OC)c(NC(=S)N2CCc3ccccc3C2)c1 | – | 17.8 µM (active)
Clc1ccc(CN2CCN(/N=C/c3cccnc3)CC2)cc1 | 30.9% | –
CCOC(=O)c1cc(C)nc(S(C)(=O)=O)c1C#N | – | 8.91 µM (active)
S=C(NNC(=S)NC1CC2C=CC1C2)NC1CC2C=CC1C2 (stereo not drawn) | -1.63% | –
COc1ccc(-c2nn(-c3ccccc3)cc2/C=C\C(=O)N2CCOCC2)cc1[N+](=O)[O-] | -3.63% | –
COc1ccc(C(=O)Nc2c(N)nc(SCC(=O)Nc3ccc(C(C)=O)cc3)[nH]c2=O)cc1 | -19.8% | –
S=C(Nc1ccc(Br)cc1Cl)N1CCC2(CC1)OCCO2 | -25.8% | –
CC(=O)Nc1ccc(NC(=S)NC(=O)/C=C/c2ccccc2)cc1 | 3.47% | –
Cc1coc2c(O)cc3c(c12)OC1(N2CCCCC2)C(=O)NCCCC31 (stereo not drawn) | – | 12.6 µM (active)
O=C(CN(CC1CCCO1)C(=O)CNS(=O)(=O)c1ccc(Cl)cc1)NCc1ccccc1 (stereo not drawn) | 0.565% | –
S=C(NCCc1ccccc1)NCC1CCCO1 (stereo not drawn) | – | 12.6 µM (active)
COc1ccc(C)cc1NC(=S)N1CCOCC1 | 27.8% | –
CN(C)CCOC1c2ccccc2-c2ccccc21 | -25.2% | –

SMILES | activity change, negative = inhibition | Potency
c1ccc2cc3c(NCCN4CCOCC4)ccnc3cc2c1 | – | 11.2 µM (active)
O=C(OCC(=O)N1CCN(C(=O)c2ccco2)CC1)c1cccc(O)c1 | 20.5% | –
Cc1ccc(NC(=O)c2csc3c2CCCC3)cc1 | 12.7% | –
CCS(=O)(=O)NCCc1ccc(OC)c(OC)c1 | – | 11.2 µM (active)
COc1ccccc1NC(=O)CSc1nc2sc3c(c2c(=O)n1-c1ccccc1)CCN(C)C3 | 20.1% | –
Cc1ccc(CS(=O)(=O)CCC(=O)NCc2ccc(F)cc2)cc1 | 13.8% | –
CCOC(=O)CSc1nnc(CNC(=O)c2cccs2)n1-c1ccccc1 | 5% | –
CCOC(=O)c1ccc(NC(=O)c2nc[nH]c2C(=O)N[C@@H](CCCCNC(=O)OC(C)(C)C)C(=O)OC(C)(C)C)cc1 | – | 11.2 µM (active)
Cc1cc(C)c(S(=O)(=O)Nc2c(C)n(C)n(-c3ccccc3)c2=O)cc1[N+](=O)[O-] | -8.36% | –
Cc1c(NC(=O)/C=C/C(=O)O)cccc1[N+](=O)[O-] | -4.11% | –
O=C1COc2ccc(S(=O)(=O)NCCc3ccc(Cl)cc3)cc2N1 | -15.2% | –
O=C(NCc1cccc(C(F)(F)F)c1)c1cccc(S(=O)(=O)N2CCN(Cc3ccccc3)CC2)c1 | 5.22% | –
C=CCn1c(-c2ccc3[nH]c(C)c(C)c3c2)n[nH]c1=S | – | 5.62 µM (active)
CCc1ccc(CN(C)C(=O)C2CCC(=O)N(Cc3cccc(OC)c3)C2)nc1 (stereo not drawn) | -27.6% | –
COc1ccc(-n2c(C)csc2=S)cc1 | 13.1% | –
CC1C(=O)Nc2ccccc2N1C(=O)c1c(F)cccc1F (stereo not drawn) | 44.9% | –
O=C(N/N=C/c1cccnc1)c1ccc(NC(=O)c2ccc(F)cc2)cc1 | -2.69% | –
O=C(c1cccc(C(=O)N2CCN(c3ccc(F)cc3)CC2)c1)N1CCN(c2ccc(F)cc2)CC1 | 4.17% | –
O=C(COc1ccc(-c2ccccc2)cc1)NN=C1CCCC1 | -25.1% | –
CC(C)CNC(=S)NC(=O)c1ccc(Cl)cc1 | – | 3.98 µM (active)
CCOCc1nnc(NC(=O)CSc2ccc(C)cc2)s1 | -40.7% | –
O=S(=O)(NCc1cccnc1)c1ccc(Br)s1 | 12.6% | –
O=C(Nc1ccc(C(=O)NCc2ccccc2Cl)cc1)C1=CSCCO1 | 37% | –

SMILES | activity change, negative = inhibition | Potency
CC(=O)N(OCc1ccc(OC(C)C)c(Cl)c1)C(C)=O | 11% | –
COc1ccccc1OCC(O)CN1CCOCC1 (stereo not drawn) | 6% | –
O=C(O)COc1ccc(-c2nccc(-c3cccs3)n2)cc1 | – | 5.62 µM (active)
COc1ccc(S(=O)(=O)N2CCOC2CNC(=O)C(=O)NCc2ccncc2)cc1OC (stereo not drawn) | -23.5% | –
CC(C)n1c(=O)[nH]c2cc(C(=O)Nc3ccccc3)ccc21 | – | 7.94 µM (active)
Cc1ccc(-c2noc(C3CCCN(C(=O)c4cccc(Cl)c4)C3)n2)o1 (stereo not drawn) | -1.35% | –
COc1ccc(/C=N/NC(=O)Nc2ccc3nsnc3c2)c(OC)c1 | -0.124% | –
Cc1ccc(C)c(N2CCN(S(=O)(=O)c3c(C)[nH]c(C)c3C(=O)N3CCCC3)CC2)c1 | 1.12% | –
COc1ccc(C(=O)Nc2nncs2)c(OC)c1 | -24.7% | –
O=C(/C=C/c1ccc(Cl)cc1Cl)c1cccnc1 | – | 2.82 µM (active)
Cc1ccc(NC(=O)c2ccn(C(=O)Nc3ccccc3)n2)c(C)c1 | 4.67% | –
CCCCNC(=S)NNC(=O)c1cc(C)on1 | – | 10 µM (active)
COc1ccc(CCNC(=O)CS(=O)(=O)Cc2nc(-c3ccc(C)cc3)oc2C)cc1OC | -11.7% | –
CCN1C(=O)c2cccc3c(S(=O)(=O)Nc4ccccc4O)ccc1c23 | -39.5% | –
O=C(Nc1ccc(O)cc1)c1ccc(NC(=O)c2ccco2)cc1 | 7.16% | –
CC(NC(=O)Cn1cc(C(F)(F)F)cc(Cl)c1=O)c1ccccc1 (stereo not drawn) | -10.7% | –
Cc1cc(C)c2c(n1)nn1c(-n3ccnc3)cc(C)nc21 | – | 10 µM (active)
O=C(CCc1ccccc1)NCc1cccnc1 | -3.41% | –
Cc1ccc(NC(=O)NC(=O)c2ccccc2)cc1F | 8.25% [at 1.91 µM] | –
CC(NCC(=O)Nc1cc(Cl)cc(Cl)c1)c1ccccc1 (stereo not drawn) | -2.11% | –
O=C(Cn1c(=O)sc2ccccc21)Nc1nc2c(s1)CCCC2 | 6.34% | –
CCc1ccccc1N(CC(=O)NCC1CCCO1)C(=O)CCC(=O)Nc1nccs1 (stereo not drawn) | -8.86% | –
